# HEK293 cAMP cs: qHTS Assay for Agonists of the Thyroid Stimulating Hormone Receptor: Activators of Intracellular cAMP Concentrations in Parental HEK 293; parental HEK293 CNG cAMP sensor, membrane potential fluorescence; Potency, µM (titrated, usually from 57.1 µM), for inactives: at the top dose activation, most hits filed as activators; hit rate 2.5% among 73,000; AID 938, 2007; further: % of control where 0% means no effect; nearly all actives have a fitted effect of over 55% in size
#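 Parental HEK 293 cells stably expressing a cAMP-gated CNG channel were loaded with membrane potential dye containing 100 uM RO 20-1724 for 60 min. Compound added for 30 min; depolarization read as fluorescence intensity at 590 nm.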
# Bst PK mod: Pyruvate Kinase; purified pyruvate kinase, luminescence ATP production; ribose 5-phosphate activator present at AC10; hit rate 1.2% among 51,000; Potency, µM; in the data active means potency below about 11 µM; inconclusive means mostly about 12 µM to 25 µM;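 the screen sought inhibitors and activators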;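 further: scaled between full activation by ribose 5 phosphate and full inhibition by luteolin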
# TSHR agonist: qHTS Assay for Agonists of the Thyroid Stimulating Hormone Receptor. Thyrotropin receptor (Homo sapiens), P16473. HEK293-CNG-TSHR cells (CNG channel as cAMP sensor), membrane potential dye, cAMP. Potency, µM (highest dose often 57.1 µM), for the others: at the highest dose activation, hits mostly activators. hit rate 0.48% among 73,000; active means well fitted activation curve with a large enough effect in the main read-out, with a control signal flat, not every such curve was filed as active; inconclusive means small, poorly fitted or top-dose-only effect, or a change in a side signal; inactive means no such curve, though single readings can be large or run the other way; % of control where 0% means no effect;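 further: the control signal comes from parental cells without the receptor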
# Target sequence (P16473 whole entry, looked up): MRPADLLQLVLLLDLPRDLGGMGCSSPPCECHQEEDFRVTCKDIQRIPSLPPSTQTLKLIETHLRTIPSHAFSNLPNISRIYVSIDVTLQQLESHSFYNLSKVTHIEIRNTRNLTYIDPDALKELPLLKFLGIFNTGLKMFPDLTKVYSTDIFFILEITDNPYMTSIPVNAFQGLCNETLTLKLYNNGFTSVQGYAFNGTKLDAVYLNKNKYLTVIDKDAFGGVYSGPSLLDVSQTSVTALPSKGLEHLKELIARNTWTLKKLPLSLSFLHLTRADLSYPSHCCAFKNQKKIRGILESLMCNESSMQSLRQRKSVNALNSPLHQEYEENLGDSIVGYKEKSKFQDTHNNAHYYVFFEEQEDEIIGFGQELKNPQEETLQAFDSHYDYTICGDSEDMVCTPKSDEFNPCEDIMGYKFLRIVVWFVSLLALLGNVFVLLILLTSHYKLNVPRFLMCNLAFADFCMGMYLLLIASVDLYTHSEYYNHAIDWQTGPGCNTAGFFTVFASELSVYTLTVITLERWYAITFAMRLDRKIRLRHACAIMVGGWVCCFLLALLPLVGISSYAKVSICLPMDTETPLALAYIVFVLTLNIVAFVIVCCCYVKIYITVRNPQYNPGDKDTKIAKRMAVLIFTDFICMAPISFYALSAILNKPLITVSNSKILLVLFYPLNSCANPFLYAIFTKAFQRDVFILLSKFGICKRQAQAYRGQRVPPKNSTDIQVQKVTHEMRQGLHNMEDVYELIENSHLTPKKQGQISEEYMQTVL
#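 HEK 293 cells stably expressing TSHR and a modified CNG channel, with CNG-only parental cells as counterscreen, were preloaded 60 min at room temperature with membrane potential dye containing 100 uM RO 20-1724. Compound exposure was 30 min, and depolarization was read as fluorescence at 590 nm.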
# Luciferase inh: qHTS Assay for Inhibitors of Firefly Luciferase. purified firefly luciferase, luminescence, 8 min. hit rate 2.2% among 72,000. Potency, µM (doses to about 57.1 µM), for the others: at the top dose activity change, negative = inhibition, actives largely listed as inhibitors. Luciferin 4-monooxygenase (Photinus pyralis), P08659. AID 411, 2009; further: on the % scale 0 is the no-effect control and ±100 the full control effect; nearly all actives have a fitted effect of over 40% in size
#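 Titration-based qHTS; buffer 50 mM imidazole pH 7.2, 50 mM KCl, 7 mM MgCl2, 10 uM ATP, 0.01% Tween 20, 0.05% BSA; luciferase/luciferin detector mix added after compound; 8 min, ambient; luminescence.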
# Active calls of the source: *; i = inactive; ? = inconclusive; . = no result shown; ! = not active in a repeat; [ ] = remark or other dose. Only some compounds are listed: those with a hit (about 5.2% of all), similar ones and a draw of the others. Unless noted, the call rests on the fitted dose curve; in most records, active means well fitted curve in the direction sought with a large enough effect; inconclusive means small, poorly fitted or top-dose-only effect, or another doubt; inactive means no such curve, though single readings can be large; an effect the other way counts as inactive or inconclusive. Potency means the concentration at half of the fitted maximal effect.
SMILES,HEK293 cAMP cs,Bst PK mod,TSHR agonist,Luciferase inh
O=c1cc(CSc2ccc(Cl)cc2)nc2nc[nH]n12,10µM*,.,?,1%
O=S(=O)(c1cccc(-c2nc3n(n2)Cc2ccccc2-3)c1)N1CCCC1,6%,.,13%,1%
CCOC(=O)c1nn(-c2ccc3c(c2)CCN3C(C)=O)cc1O,-13%,9.9*,5%,10µM*
CC(C)Sc1nc2c(c(=O)[nH]c(=O)n2C)n1CCc1ccccc1,25%,>57,.,1%
O=C(Nc1cccc(-c2nnc(-c3ccccc3)o2)c1)C1CCCCC1,?,>57,?,1%
Cc1cc2ncc(C(=O)Nc3ccccc3)c(C)n2n1,1%,>57,-17%,1%
N#Cc1nc(COc2ccccc2)oc1N1CCN(Cc2ccccc2)CC1,13µM*,>57,?,1%
O=S(=O)(NC1CCCCC1)c1cccc(-c2nnc(-c3ccccc3)o2)c1,20µM*,.,?,0%
COc1ccc(CNc2ncncc2-c2ccccc2CN(C)C)c(OC)c1,13%,.,12%,-1%[2.29 µM]
CCCCOC(=O)Nc1ccc(N2CCCCC2)cc1,6%,.,16%,13µM*
O=C(c1cc2ncc(Br)cn2n1)N1CCN(C(=O)c2ccco2)CC1,18%,>57,2%,1%
CCOC(=O)C1CCN(c2ncnc3c2oc2ccccc23)CC1,25µM*,i,?,-2%
COc1cccc(CNC(=O)C2CCN(C(=O)N(C)C)CC2)c1,1%,>57,-6%,2%
COc1ccc(CCNC(=O)CSC2=Nc3ccccc3C3=NC(C(C)C)C(=O)N23)cc1OC (stereo unspecified),18%,>57,-1%,2%
O=C(COc1ncnc2ccccc12)c1ccc2c(c1)OCCO2,-1%,.,-3%,13µM*
c1ccc(-c2ccc(-c3nc(-c4cccnc4)no3)cc2)cc1,11%,.,-5%,3.2µM*
CCN(Cc1ccccc1)C(c1ccccn1)c1nnnn1C(C)(C)CC (stereo unspecified),5µM*,>57,?,-30%
CC(C)CC(c1nnnn1C1CCCC1)N1CCN(C(=O)c2ccco2)CC1 (stereo unspecified),7.9µM*,>57,?,4%
Cc1ccc(Cc2c(C)nc3nc(SCC(=O)NCc4ccco4)nn3c2C)cc1,16µM*,>57,?,0%
O=C(CSc1nnnn1C1CCCCC1)Nc1nc2c(s1)CCCC2,25%,>57,21%,2%
COc1ccccc1/C=C/C1=CC2(C)CC1(C)C(c1ccccc1OC)CC2=O (stereo unspecified),6%[11.4 µM],.,8%[11.4 µM],.
O=C(CSc1nc2ccccc2o1)Nc1nc2c(s1)CCCC2,32µM*,i,?,10µM*
c1ccc(N2CCN(c3ncnc4c3oc3ccccc34)CC2)cc1,20µM*,.,?,4%
O=C(Nc1ccc2c(c1)OCCO2)C1CCN(S(=O)(=O)c2cccc3nsnc23)CC1,-7%,9.3*,-7%,2%
c1cc2c3c(cccc3c1)NC1(CCCCCC1)N2,-4%,>57,.,-10%
SMILES,HEK293 cAMP cs,Bst PK mod,TSHR agonist,Luciferase inh
O=C(NC12CC3CC(CC(C3)C1)C2)N1CCN(S(=O)(=O)c2ccc(Cl)cc2)CC1,?,>57,?,0%
CC(c1ccccc1)C1CC(=O)N(CC(=O)O)C1=O (stereo unspecified),3%,>57,2%,2%
O=C(Oc1cc(=O)oc2ccccc12)c1ccco1,?,>57,?,2%
COc1ccc(CCCO[C@@H](Cn2ccnc2)c2ccc(OC)cc2)cc1,32µM*,.,?,2%
CN(C)/C=C/C(=O)c1nnn(C2CCCCC2)c1NC1CCCCC1,16µM*,.,?,1%
O=C(COc1ccc(Cl)cc1)Nc1ccccc1N1CCOCC1,16µM*,>57,?,2%
COc1ccccc1-c1nnc2sc(-c3ccc(N(C)C)cc3)nn12,26%,>57,.,-2%
O=C(Cn1nc(C(=O)O)c2ccccc2c1=O)NCCC1=CCCCC1,21%,>57,13%,3%
Cc1oc(-c2nc3ccccc3n2C)cc1C(=O)c1ccccc1,25µM*,3.4*,?,2.5µM*
CC(C)Cc1cc(C(=O)Nc2ccc3c(c2)OCO3)no1,13%,.,5%,7.9µM*
Cc1ccccc1OCC(=O)Nc1ccccc1N1CCCCC1,?,>57,?,0%
COc1ccc(C(=O)NCCCn2ccnc2)cc1,1.3µM*,>57,?,3%
CCC(=O)N1CCN(c2ccccc2NC(=O)COc2cccc(C)c2)CC1,20µM*,>57,?,1%
CCC(=O)NCCSc1c[nH]c2ccccc12,1%,>57,-9%,-2%
Cc1nn(C(=O)c2cccnc2)c(C)c1C,6.3µM*,>57,?,2%
CN(Cc1ccco1)c1ncnc2ccc(-c3cccnc3)cc12,12%,.,2%,-3%[2.29 µM]
c1csc(CCNc2ncnc3sc4c(c23)CCC4)c1,20µM*,.,?,2%
Cc1ccc(-n2c(SCC(=O)Nc3ccc4c(c3)OCCO4)nnc2-c2ccco2)cc1,23%,>57,25µM*,2%
COc1ccc(-c2csc(NCc3ccco3)n2)cc1,-5%,4.6*,-15%,5µM*
COc1ccccc1N1CCN(C(=O)CSc2nnc(NC(=O)c3ccco3)s2)CC1,-1%,.,0%,-10%
COCCn1c(SCC(=O)c2ccc3c(c2)OCCO3)nnc1-c1ccco1,24%,>57,4%,-4%
COC(=O)c1nnn(-c2nonc2N)c1CSc1ccccn1,32µM*,.,?,1%
CCCc1cc(=O)n2[nH]c(Cc3ccccc3)nc2n1,6%,>57,13%,-1%
Cc1cccc(NC2(C(F)(F)F)N=C3SCCN3C2=O)n1 (stereo unspecified),6%,>57,3%,1%
C=CCOC(=O)C1=C(C)NC(SC)=C(C#N)C1c1ccc(OCC)cc1 (stereo unspecified),15%,>57,0.5µM*,0%
SMILES,HEK293 cAMP cs,Bst PK mod,TSHR agonist,Luciferase inh
O=C(NCCSc1ccccc1)c1ccccc1,8%,.,4%,?
Fc1ccccc1CSc1ncnc2c1oc1ccccc12,?,?,?,13µM*
Cc1cccc(NC(=O)C2CCN(c3nc(C)cc(C)n3)CC2)c1,18%,>57,-3%,3%
O=C1c2ccccc2C(Nc2ccc(Cl)cn2)N1c1ccccn1 (stereo unspecified),16µM*,.,?,1%
CC1CCc2nc(NC(=O)C3CCCO3)sc2C1 (stereo unspecified),-2%,i,1%,13µM*
N#Cc1nc(-c2ccc(OCc3ccccc3)cc2)oc1NCc1cccnc1,9%,.,25%,0%
Cc1csc(NC(=O)Nc2cccc(Cl)c2)n1,2%,.,-6%,7.9µM*
CCc1ccc(NC(=O)c2cc(CC(C)C)on2)cc1,6%,.,6%,-14%

# Source: PubChem BioAssay
